# From PubChem
# LmPK inhibitor – qHTS Assay for Inhibitors of Leishmania Mexicana Pyruvate Kinase (LmPK) | Potency, µM (series often up to 57.5 µM), without a hit: top-dose activity change, negative = inhibition, usual class: inhibitors | purified LmPK, Kinase-Glo ATP luminescence, 1 h | hit rate 0.37% among 290,000 | Q27686
#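 In 50 mM imidazole pH 7.2 with 7 mM MgCl2, LmPK (0.1 nM) turned over PEP (0.5 mM) and ADP (0.1 mM) for 1 h at room temperature. Luciferase read-out of ATP.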
# TbPYK inhibitor – qHTS of Trypanosoma Brucei Inhibitors; Potency, µM (titrated, usually from 76.8 µM), for the others: at the highest dose activity, negative = inhibition, usual class: inhibitors; AID 624173, 2012; TbPYK enzyme, Kinase-Glo Plus ATP luminescence, 45 min; hit rate 0.12% among 410,000; pyruvate kinase (Trypanosoma brucei), Q57TT1; further: nearly all actives have a fitted effect of over 50% in size
#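 Luminescence from Kinase-Glo Plus, added after a 45-minute room-temperature reaction, served as the end-point read-out. The enzyme and substrate were preincubated with compound before ADP (130 uM final) initiated turnover. Concentration-effect curves came from normalized qHTS data.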
# Giardia FBPA inh-1 – qHTS Assay for Inhibitors of Fructose-1,6-bisphosphate Aldolase from Giardia Lamblia; hit rate 0.71% among 290,000; AID 2451, 2010; purified Giardia FBPA; Potency, µM (doses to about 59.6 µM), without a hit: at the top dose activity, negative = inhibition, actives largely listed as inhibitors; further: nearly all actives have a fitted effect of over 55% in size
# Target sequence (A8B2U2 whole entry, looked up): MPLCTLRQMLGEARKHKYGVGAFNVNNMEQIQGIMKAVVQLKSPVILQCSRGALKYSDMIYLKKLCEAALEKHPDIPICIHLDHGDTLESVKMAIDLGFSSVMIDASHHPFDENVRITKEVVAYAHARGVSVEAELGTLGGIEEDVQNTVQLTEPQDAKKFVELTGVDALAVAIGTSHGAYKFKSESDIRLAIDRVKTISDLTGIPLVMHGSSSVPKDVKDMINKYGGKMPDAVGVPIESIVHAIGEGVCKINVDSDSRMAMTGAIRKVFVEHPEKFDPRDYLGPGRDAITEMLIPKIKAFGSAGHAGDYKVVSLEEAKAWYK
#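 Giardia FBPA (40 nM reagent) was preincubated 10 min at RT with compound (up to 57.5 uM final), then substrate plus GAPDH/TPI/NAD/arsenate coupling system with diaphorase/resazurin was added; resorufin fluorescence (525/598 nm) was read after 20 min.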
# RE007 growth inh – qHTS Assay for Inhibitors of the HIV-1 protein Vpr | S. pombe RE007 Vpr strain, BacTiter-Glo ATP luminescence, 24 h | Potency, µM (top dose mostly 92.2 µM), for inactives: at the top dose activity change, negative = less growth, actives largely listed as inhibitors | hit rate 0.21% among 360,000 | AID 651644, 2012; active means well fitted falling curve with a large enough effect; inconclusive means small, poorly fitted or top-dose-only effect; inactive means no such curve, though single readings can be large or run the other way; further: nearly all actives have a fitted effect of over 50% in size
#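 Fission yeast RE007 carrying one integrated HIV-1 vpr copy, seeded at OD 0.01 in PMG+AL medium with 23 nL pinned compound. Grown 24 h at 30 degrees; viability read by BacTiter-Glo luminescence after 5 min.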
# Giardia growth – qHTS Assay for Inhibitors of Fructose-1,6-bisphosphate Aldolase from Giardia Lamblia: Giardia lamblia growth inhibition | shares compounds with Giardia FBPA inh-1 | Giardia lamblia trophozoite growth inhibition | Potency, µM (titrated, usually from 57.5 µM), for inactives: top-dose activity change, negative = inhibition, usual class: inhibitors | hit rate 5% among 1,500 | AID 2785, 2010;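 further: trophozoites exposed to compound for 48 h at 37 °C; nearly all actives have a fitted effect of over 70% in size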
# Mammal cell tox – qHTS Assay for Inhibitors of Fructose-1,6-bisphosphate Aldolase from Giardia Lamblia: Mammalian cellular toxicity | mammalian cell viability counter-screen, qHTS | Potency, µM (doses to about 57.5 µM), for the others: at the top dose viability change, negative = toxicity, most hits filed as inhibitors | shares compounds with Giardia FBPA inh-1 | hit rate 4% among 1,500;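 further: Chinese hamster ovary cells used as mammalian cytotoxicity surrogate; viability measured as cellular ATP by luminescence; compound exposure lasted 48 h before reading; nearly all actives have a fitted effect of over 60% in size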
# Giardia FBPA inh-2 – qHTS Assay for Inhibitors of Fructose-1,6-bisphosphate Aldolase from Giardia Lamblia: Primary screen confirmation | shares compounds with Giardia FBPA inh-1 | purified Giardia aldolase enzyme activity, qHTS | Potency, µM (top dose mostly 57.5 µM), without a hit: at the highest dose activity change, negative = inhibition, actives largely listed as inhibitors | hit rate 5% among 1,500; further: nearly all actives have a fitted effect of over 45% in size
# Rabbit FBPA inh – qHTS Assay for Inhibitors of Fructose-1,6-bisphosphate Aldolase from Giardia Lamblia: Rabbit FBPA Selectivity; Rabbit muscle FBPA enzyme inhibition, selectivity counter-screen; hit rate 4% among 1,500; Potency, µM (doses to about 57.5 µM), inactives show top-dose activity, negative = inhibition, actives largely listed as inhibitors; shares compounds with Giardia FBPA inh-1; AID 2794, 2010; further: nearly all actives have a fitted effect of over 60% in size
# Target sequence (P00883 whole entry, looked up): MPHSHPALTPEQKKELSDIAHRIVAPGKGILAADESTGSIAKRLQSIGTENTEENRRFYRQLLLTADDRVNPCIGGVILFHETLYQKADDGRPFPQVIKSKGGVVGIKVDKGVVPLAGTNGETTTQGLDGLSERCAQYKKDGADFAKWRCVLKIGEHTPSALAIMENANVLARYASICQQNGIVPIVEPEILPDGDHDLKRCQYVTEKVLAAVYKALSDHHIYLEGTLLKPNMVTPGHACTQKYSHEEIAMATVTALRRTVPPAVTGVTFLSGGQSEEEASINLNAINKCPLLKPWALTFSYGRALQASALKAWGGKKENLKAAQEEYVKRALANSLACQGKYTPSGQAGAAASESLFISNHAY
# GAPDH coupling – qHTS Assay for Inhibitors of Fructose-1,6-bisphosphate Aldolase from Giardia Lamblia: Coupling assay counterscreen confirmation. hit rate 6% among 1,500. GAPDH coupling enzyme counterscreen, biochemical, qHTS. shares compounds with Giardia FBPA inh-1. Potency, µM (top dose mostly 57.5 µM), for the others: top-dose activity change, negative = inhibition, actives largely listed as inhibitors; further: nearly all actives have a fitted effect of over 55% in size
# * marks the source's active call; other numbers are inactive results; ? = inconclusive; . = no result given; [ ] = dose if it differs, or a comment. Most compounds without a hit are left out; they make up all but 0.95% or so of the library. Unless noted, the call rests on the fitted dose curve; in most records, active means well fitted curve in the direction sought with a large enough effect; inconclusive means small, poorly fitted or top-dose-only effect, or another doubt; inactive means no such curve, though single readings can be large; an effect the other way counts as inactive or inconclusive. On the % scale 0 is the no-effect control and ±100 the full control effect; potency means the concentration at half of the fitted maximal effect.
SMILES,LmPK inhibitor,TbPYK inhibitor,Giardia FBPA inh-1,RE007 growth inh,Giardia growth,Mammal cell tox,Giardia FBPA inh-2,Rabbit FBPA inh,GAPDH coupling
NNC(=O)c1cn2ccccc2n1,1%,0%,-30%,17%,.,.,.,.,.
COc1ccc(C(=O)n2c(N)nc3ccccc32)cc1OC,-2%,-2%,-29%,-14%,.,.,.,.,.
CCN(CC)CC(=O)Nc1cc(N(C)C)nc2ccccc12,-24%,21%,5.6µM*,-7%,?,-1%,5%,5%,15%
CCOc1ccc(NC(=O)N2CCN(C(=O)c3nsc4ccccc34)CC2)cc1,.,-2%[15.4 µM],.,.,.,.,.,.,.
CCCCCCCCC[n+]1cccc2c3ccccc3ccc21,-1%,0%,4%,9%,.,.,.,.,.
Cc1cccc(Cn2cc(S(=O)(=O)c3cccc(Cl)c3)c(=O)c3cc(F)c(N4CCOCC4)cc32)c1,.,0%,.,.,.,.,.,.,.
Cc1ccc(CN2CCN(Cc3ccco3)CC2)cc1,-4%,-1%,16µM*,1%,-6%,2%,-2%,7%,-18%
Cc1ccc(-c2csc(NC(=O)C3=COCCO3)n2)cc1,-1%,-12%,-1%,?,.,.,.,.,.
CCC1Oc2ccccc2N(CC(=O)NCCN2CCc3ccccc3C2)C1=O (stereo unspecified),3%,-7%,16µM*,1%,-22%,18%,6%,9%,1%
Cn1cnc(Sc2ncnc3nc[nH]c23)c1[N+](=O)[O-],13%,?,14µM*,48%,?,10%,1%,-3%,4%
O=C(O)/C=C/C(=O)Nc1ccc(O)cc1,-5%,-9%,?,-4%,16%[38.3 µM],?,5.2µM*,?,5.8µM*
CCCn1c(-c2ccc(F)cc2)nc2c(NC(C)CCCN(CC)CC)nc(C)nc21 (stereo unspecified),.,.,1%,.,.,.,.,.,.
O=C(Cn1c(=O)nc(-c2ccccc2)c2ccccc21)NCc1ccccc1Cl,.,-5%,.,.,.,.,.,.,.
C=CCNC(=S)/C(=C(\[O-])c1ccc(Cl)cc1)[n+]1ccccc1,2%,-11%,13µM*,-10%,-21%,4%,-2%,7%,-2%
CC(C)CC(NC(=O)CNC(=O)C(Cc1ccc(O)cc1)NC(=O)C(CO)NC(=O)C(Cc1c[nH]c2ccccc12)NC(=O)C(Cc1cnc[nH]1)NC(=O)C1CCC(=O)N1)C(=O)NC(CCCN=C(N)N)C(=O)N1CCCC1C(=O)NCC(N)=O (stereo unspecified),.,1%,.,.,.,.,.,.,.
COc1ccc(C#CC2C=CC(OC(C)=O)C(COC(C)=O)O2)cc1 (stereo unspecified),.,.,0%[12.9 µM],.,.,.,.,.,.
CN(Cc1ccco1)S(=O)(=O)c1nnc(NC(=O)c2ccc(F)cc2)s1,-9%,-11%,20µM*,-4%,7%[10.4 µM],8%,?,32µM*,20µM*
O=C1C=CC(=O)N1c1ccccc1N1C(=O)C=CC1=O,.,?,.,-14%,.,.,.,.,.
CN1CCN(C(=S)c2ccc(Br)cc2)CC1,5%,?,16µM*,-11%,-9%[10.4 µM],2%,-26%,?,?
COc1ccc(Nc2cc(C)c3ccc(O)cc3n2)cc1,2%,0%,-25%,-1%,-1%[38.3 µM],12%,?,?,?
CC(C)OC(=O)CC1C(=O)NCCN1C(=S)NC(=O)c1ccc(F)cc1 (stereo unspecified),-1%,-23%,16µM*,6%,-19%,-5%,7%,5%,8%
CC[C@]1(O)C[C@H]2CN(CCC3=c4ccccc4=N[C]3[C@@](C(=O)OC)(c3cc4c(cc3OC)N(C)[C@H]3[C@@](O)(C(N)=O)[C@H](O)[C@]5(CC)C=CCN6CC[C@]43[C@@H]65)C2)C1,.,-7%,.,.,.,.,.,.,.
O=C(c1cc(-c2ccc(F)cc2)nc2ccccc12)N1CCC1,.,0%,.,2%,.,.,.,.,.
CCSC1=N/C(=C\c2ccc(-c3ccccc3[N+](=O)[O-])o2)C(=O)S1,3%,1%,?,-1%,6%[38.3 µM],-19%,-20%,-5%,-18%
Nc1nc(SCC(=O)c2cc3ccccc3o2)n[nH]1,2%,-12%,?,6%,.,.,.,.,.
SMILES,LmPK inhibitor,TbPYK inhibitor,Giardia FBPA inh-1,RE007 growth inh,Giardia growth,Mammal cell tox,Giardia FBPA inh-2,Rabbit FBPA inh,GAPDH coupling
COc1ccc(CC(=O)Nc2cc(-c3cn4cccnc4n3)ccc2OC)cc1,.,1%,.,.,.,.,.,.,.
CC(C)(C)OC(=O)CN(Cc1ccc(Cl)cc1)Cc1ccc([N+](=O)[O-])s1,.,1%,.,.,.,.,.,.,.
O=c1cc2oc3cc(O)c(O)cc3c(-c3ccccc3O)c-2cc1O,-21%,-20%,16µM*,.,-20%,8%,?,-6%,10%
COc1ccc(OC)c(C2CC(=O)N3CN(c4ccc(C)c(Cl)c4)CSC3=C2C#N)c1 (stereo unspecified),8%,?,5µM*,-8%,-7%[10.4 µM],6%,?,?,-27%
CC(C)C[C@@H](CC(=O)N[C@@H](CCCN)CC(=O)N[C@@H]1CCNC[C@H]1C(=O)N[C@H](CC(=O)N[C@@H](CCC(=O)O)CC(=O)O)Cc1ccccc1)NC(=O)[C@@H]1CCCC[C@H]1N,.,.,-28%,.,.,.,.,.,.
Cc1ccc(Nc2cc(C)nn2-c2nc(C)cc(=O)[nH]2)cc1,3%,-2%,-28%,?,?,2.9µM*,-4%,-14%,-26%
O=C(c1csnn1)N1CCC2(CCCN(c3ccc(-c4ccccc4)cc3)C2)CC1,.,0%,-10%,.,.,.,.,.,.
CC(C)NC[C@H](O)c1cc(O)cc(O)c1,.,-2%,2%[21.7 µM],.,.,.,.,.,.
CCOC(=O)c1cccc(NC(=O)NCc2cccn2Cc2ccccc2)c1,.,3%,.,.,.,.,.,.,.
O=C(O)c1ccc(NC(=S)NC(=O)c2cccnc2)cc1,1%,-21%,3.5µM*,-8%,-5%[38.3 µM],-14%,8%,15%,8%
C[C@H](NC(=O)c1cc2c(cn1)[nH]c1ccccc12)C(=O)O,-12%,?,-19%,-20%,-1%[38.3 µM],-9%,-12%,-5%,-7%
O=C(Nc1nccs1)c1cn2ccccc2n1,25µM*,-4%,14µM*,2%,?,20µM*,-7%,-3%,1%
CCCc1nc2ccccc2c(NC(=O)CN(CC)CC)c1CC,-7%,-5%,16µM*,-9%,7%[10.4 µM],9%,-2%,8%,11%
Cc1ccc(NC(=O)CN(C)CC(=O)Nc2cccc(F)c2)cc1S(=O)(=O)N1CCCCCC1,-10%,2%,16µM*,7%,-5%,-4%,1%,-4%,-3%
O=[N+]([O-])c1cccc(CN2CCN(Cc3ccco3)CC2)c1,-5%,0%,?,-8%,.,.,.,.,.
O=C(N/N=C/c1ccccn1)c1cc(-c2ccccc2Cl)n[nH]1,-1%,1%,16µM*,27%,-19%,-8%,-8%,-14%,-18%
